In PubChem BioAssay (EPA / NIEHS) one finds outcome and AC50 data, which are given here for 30 compounds.

As usually defined, the AC50 is the concentration at which the activity in the assay is half-maximal.

Each structure is given as a SMILES string. Active and inactive are the calls of the source. The calls were made as follows: active = hit-call score of the fitted dose curve at least 0.9, where 1 is the maximum; inactive = score below 0.9.

One assay is described as follows: ATG_GATA_CIS: Attagene CIS-FACTORIAL HepG2 Assay for human GATA Binding Protein (AID 2282944). Conditions: HepG2 GATA cis-element reporter, Attagene multiplex mRNA; actives raise or lower the signal. Put shortly:
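Reporter transcripts from a GATA cis-regulated unit, among multiplexed reporters in transfected HepG2 cells, were measured by RT-PCR with capillary electrophoresis after 24 h dosing. Induction or loss scored relative to DMSO.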
Consider `Nc1ccc2c(c1)C(=O)c1ccccc1C2=O`, for which the compound was classed as inactive.

Regarding `CC(=O)C(C)=CC1C(C)=CCCC1(C)C` (stereo not given), the result was inactive.

Take `CCCCCCC(=O)OCC`: the compound was called inactive.

In the case of `CCCCN(CCCC)CCCC`, the call was inactive.

As for `Cc1nc(C)nc(N2C[C@@H](C)N(c3ccnc([C@@H](C)O)n3)[C@@H](C)C2)n1`, the compound was classed as inactive.

As to `CC(=O)OCCOCCOCCOC(C)=O`, the result was inactive.

For `CCOC(=O)CCC(=O)OCC`, the outcome was inactive.

Take `CC(=O)Oc1ccccc1C(=O)O`: the outcome was inactive.

Consider `CC(=O)OC/C=C(\C)CCC=C(C)C`, for which the result was inactive.

Take `CC(C)c1ccc(C(=O)N=C(N)N)cc1S(C)(=O)=O`: the call was inactive.

As for `Cc1ccc(Cl)cc1`, the outcome was inactive.

In the case of `C[Si]1(C)O[Si](C)(C)O[Si](C)(C)O[Si](C)(C)O1`, the compound was classed as inactive.

Regarding `C=CCc1ccc(O)c(OC)c1`, the result was inactive.

`COc1cccc2c1C(=O)c1c(O)c3c(c(O)c1C2=O)C[C@@](O)(C(=O)CO)C[C@@H]3O[C@H]1C[C@H](N)[C@H](O)[C@H](C)O1`: the outcome was inactive.

For `Cc1cccc(C)c1O`, the result was inactive.

With `CCCCCC(=O)O`, the compound was classed as inactive.

Regarding `Oc1ccc2ccccc2c1N=Nc1ccccc1`, the result was inactive.

Take `NS(=O)(=O)c1cc2c(cc1Cl)NCNS2(=O)=O`: the call was inactive.

Consider `Cc1ccccc1Cl`, for which the compound was called inactive.

Consider `COc1ccc2c(c1)c(CC(=O)O)c(C)n2C(=O)c1ccc(Cl)cc1`, for which the outcome was inactive.

Take `Cc1cccc(Nc2cc(Cl)nc(SCC(=O)O)n2)c1C`: the result was inactive.

As to `CCOC(=O)C(C)(C)Oc1ccc(Cl)cc1`, the call was inactive.

`CCCCOC(=O)CCCCCCCCC(=O)OCCCC`: the call was inactive.

For `CCc1c(C(=O)NN2CCCCC2)nn(-c2ccc(Cl)cc2Cl)c1-c1ccc(Br)cc1`, the compound was classed as inactive.

In the case of `Oc1ccc2c(c1)OC[C@@H](N1CCC(O)(c3ccc(F)cc3)CC1)[C@H]2O`, the outcome was inactive.

As to `O=C(O)CCCCC(=O)O`, the result was inactive.

Turning to `CCCCCCCCCCCCCCCCCC(=O)O`, the outcome was inactive.

`CCCCCCCCCCCC(=O)OC`: the compound was classed as inactive.

With `O=C(N[C@@H](Cc1ccccc1)[C@@H](O)C(=O)N1C[C@@H](O)[C@@H](O)C1)c1cc2cc(Cl)ccc2[nH]1`, the compound was classed as inactive.

For `CCCCCCCC=O`, the result was inactive.

The nature of the next assay: ATG_GLI_CIS: Attagene CIS-FACTORIAL HepG2 Assay for human Zinc Finger Protein GLI1 (AID 2282945). Conditions: HepG2, Attagene cis-factorial reporter mRNA, GLI element; actives raise or lower the signal. Summed up:
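HepG2 cells transiently transfected with cis-promoter multiplexed reporter units report endogenous transcription factor activity. After 24 h chemical exposure, reporter mRNA was quantified by RT-PCR, 6-FAM labelling, HpaI digestion and capillary electrophoresis, with bidirectional fitting against DMSO.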
As for `Nc1ccc2c(c1)C(=O)c1ccccc1C2=O`, the compound was called inactive.

On to `CC(=O)C(C)=CC1C(C)=CCCC1(C)C` (stereo not given), for which the outcome was inactive.

Take `CCCCCCC(=O)OCC`: the outcome was inactive.

`CCCCN(CCCC)CCCC`: the outcome was inactive.

Consider `Cc1nc(C)nc(N2C[C@@H](C)N(c3ccnc([C@@H](C)O)n3)[C@@H](C)C2)n1`, for which the call was inactive.

As for `CC(=O)OCCOCCOCCOC(C)=O`, the result was inactive.

Turning to `CCOC(=O)CCC(=O)OCC`, the result was inactive.

With `CC(=O)Oc1ccccc1C(=O)O`, the compound was called inactive.

As to `CC(=O)OC/C=C(\C)CCC=C(C)C`, the result was inactive.

Consider `CC(C)c1ccc(C(=O)N=C(N)N)cc1S(C)(=O)=O`, for which the outcome was inactive.

`Cc1ccc(Cl)cc1`: the call was inactive.

In the case of `C[Si]1(C)O[Si](C)(C)O[Si](C)(C)O[Si](C)(C)O1`, the compound was classed as inactive.

For the compound `C=CCc1ccc(O)c(OC)c1`, the compound was called inactive.

As for `COc1cccc2c1C(=O)c1c(O)c3c(c(O)c1C2=O)C[C@@](O)(C(=O)CO)C[C@@H]3O[C@H]1C[C@H](N)[C@H](O)[C@H](C)O1`, the AC50 was 1250 nM (active).

For the compound `Cc1cccc(C)c1O`, the call was inactive.

As to `CCCCCC(=O)O`, the compound was classed as inactive.

On to `Oc1ccc2ccccc2c1N=Nc1ccccc1`, for which the compound was called inactive.

`NS(=O)(=O)c1cc2c(cc1Cl)NCNS2(=O)=O`: the compound was called inactive.

With `Cc1ccccc1Cl`, the compound was classed as inactive.

Take `COc1ccc2c(c1)c(CC(=O)O)c(C)n2C(=O)c1ccc(Cl)cc1`: the compound was classed as inactive.

As to `Cc1cccc(Nc2cc(Cl)nc(SCC(=O)O)n2)c1C`, the result was inactive.

As for `CCOC(=O)C(C)(C)Oc1ccc(Cl)cc1`, the call was inactive.

As for `CCCCOC(=O)CCCCCCCCC(=O)OCCCC`, the result was inactive.

On to `CCc1c(C(=O)NN2CCCCC2)nn(-c2ccc(Cl)cc2Cl)c1-c1ccc(Br)cc1`, for which the compound was called inactive.

In the case of `Oc1ccc2c(c1)OC[C@@H](N1CCC(O)(c3ccc(F)cc3)CC1)[C@H]2O`, the outcome was inactive.

Turning to `O=C(O)CCCCC(=O)O`, the result was inactive.

For the compound `CCCCCCCCCCCCCCCCCC(=O)O`, the compound was called inactive.

For `CCCCCCCCCCCC(=O)OC`, the outcome was inactive.

For `O=C(N[C@@H](Cc1ccccc1)[C@@H](O)C(=O)N1C[C@@H](O)[C@@H](O)C1)c1cc2cc(Cl)ccc2[nH]1`, the compound was called inactive.

On to `CCCCCCCC=O`, for which the call was inactive.
